In PubChem BioAssay AID1053117 (Broad Institute, 2014):
Results with a measured potency or affinity are listed apart. A number with no mark means an inactive call.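 How the source made its calls: active means compounds lowering cell ATP signal with a fitted half-effect dose at most twice the top valid dose; inconclusive means flat curve with 30 to 70% signal loss, or bad fit; inactive means wrong direction, flat within 30%, or weaker than limit.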

Assay: viability loss in HEK293 kidney cells – cell-based, cherry-picks, set 5, cytotoxicity control, dose response (AID 1053117);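 further: more negative means greater loss of ATP signal and more cytotoxicity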
Conditions: HEK293T viability, CellTiter-Glo ATP luminescence, 72 h; series mostly up to 26 µM; activity change, negative = cytotoxicity: at the top concentration
With `COc1cccc(S(=O)(=O)N2CC[C@@H]3[C@H]2c2cc(-c4ccc(C#N)cc4)ccc2N[C@@H]3CO)c1` the “activity change, negative = cytotoxicity” value was -11.8% [at 23.5 µM]. For `O=C(CCNS(=O)(=O)c1cccc2nonc12)NC1CCCc2ccccc21` (centres undefined), the “activity change, negative = cytotoxicity” value was 10.6%. For `N#C[C@H]1[C@H](c2ccccc2C2=CCCCC2)[C@H](CO)N1S(=O)(=O)c1ccccc1`, the “activity change, negative = cytotoxicity” value was -6.85%. In the case of `C[C@H](O)C#Cc1ccc2c(c1)O[C@H](CN(C)C)[C@@H](C)CN([C@H](C)CO)S2(=O)=O`, the “activity change, negative = cytotoxicity” value is reported as -7.39%. For `O=C(c1cccnc1)N1C[C@@H]2[C@H](c3ccccc31)[C@H](CO)N2CC1CCCC1`, the “activity change, negative = cytotoxicity” value was -19.3% [at 23.5 µM]. For `Cc1c(NC(=O)c2ccc3nsnc3c2)cccc1[N+](=O)[O-]`, the “activity change, negative = cytotoxicity” value was 11.3%. With `Cn1cnc(S(=O)(=O)N2CCN(c3ccccc3)CC2)c1` the “activity change, negative = cytotoxicity” value was -2.6%. With `CC(=O)Nc1cccc(-c2ccnc3c2CC(C)(C(=O)Nc2cccc(C(F)(F)F)c2)O3)c1` (centres undefined) the “activity change, negative = cytotoxicity” value was -8.05%. In the case of `C[C@H]1CN([C@@H](C)CO)C(=O)c2cc(NC(=O)CCCN(C)C)ccc2O[C@@H]1CN(C)Cc1ccc(-c2ccccc2)cc1`, the “activity change, negative = cytotoxicity” value is reported as -15.9%. With `CN(C)C(=O)c1ccc(-c2ccc3c(c2)[C@@H]2[C@@H](CCN2C(=O)c2ccc(F)cc2)[C@@H](CO)N3C)cc1` the “activity change, negative = cytotoxicity” value was -10.4%. For `COc1ccccc1N(CC(=O)N(CC(C)C)CC(C)C)S(=O)(=O)c1cccs1`, the “activity change, negative = cytotoxicity” value was -12.9%. For `O=C(NCCS(=O)(=O)N1CCN(c2ccc(F)cc2)CC1)c1ccc(Br)o1`, the “activity change, negative = cytotoxicity” value was -14.8%. With `C[C@H]1CN([C@@H](C)CO)C(=O)c2cc(NC(=O)CCCN(C)C)ccc2O[C@H]1CN(C)Cc1ccc(-c2ccccc2)cc1` the “activity change, negative = cytotoxicity” value was -8.58%. In the case of `CS(=O)(=O)N1CCN(c2ccc(NC(=O)c3ccc([N+](=O)[O-])o3)cc2)CC1`, the “activity change, negative = cytotoxicity” value is reported as 0.414%.
